Test: inducers of human heat shock response, cell-based, HSE luciferase (AID 1611)
Conditions: human cells, HSE-luciferase heat shock reporter; stronger effect = higher value
For O=C(O)c1ccccc1OP(=O)(O)O, the fold change was 1.04. Compound Cc1cccc(Nc2ccccc2C(=O)O)c1C has a fold change of 1.2. CC1CCC(NC(=O)N(CCCl)N=O)CC1 (configuration not stated) gave a fold change of 0.95. Compound CC(CN(C)C)CN1c2ccccc2CCc2ccccc21 (configuration not stated) has a fold change of 1.16. CC(C[N+](C)(C)C)OC(N)=O (configuration not stated) showed a fold change of 0.9. In the case of CC(=O)Nc1nnc(S(N)(=O)=O)s1, the fold change is reported as 0.33. Work on NCCCC(N)CC(=O)NCC1NC(=O)C(CO)NC(=O)C(N)CNC(=O)C(C2CCN=C(N)N2)NC(=O)/C(=C/NC(N)=O)NC1=O (configuration not stated) yielded a fold change of 0.59. For NC(=O)c1cnccn1, the fold change was 1.78. CC1CCc2cc(F)cc3c(=O)c(C(=O)O)cn1c23 (configuration not stated) gave a fold change of 1.07. Work on O=c1ccn([C@@H]2O[C@H](COP(=O)(O)OP(=O)(O)OP(=O)(O)O)[C@@H](O)[C@H]2O)c(=O)[nH]1 yielded a fold change of 1.15. In the case of COc1ccc2cc3[n+](cc2c1OC)CCc1cc2c(cc1-3)OCO2, the fold change is reported as 1.07. O=C1C(CCS(=O)c2ccccc2)C(=O)N(c2ccccc2)N1c1ccccc1 (configuration not stated) showed a fold change of 0.91. Cc1ccccc1N1C(=O)c2cc(S(N)(=O)=O)c(Cl)cc2NC1C (configuration not stated) gave a fold change of 0.83. Compound COc1ccccc1OCC(O)CO (configuration not stated) has a fold change of 1. In the case of CO[C@H]1C[C@H](O[C@H]2[C@H](C)[C@@H](OC3O[C@H](C)C[C@H](N(C)C)[C@H]3O)[C@@H](C)C[C@]3(CO3)C(=O)[C@H](C)[C@@H](O)[C@@H](C)[C@@H](C)OC(=O)[C@@H]2C)O[C@@H](C)[C@@H]1O (some centres not stated), the fold change is reported as 0.75. Work on C[C@](N)(Cc1ccc(O)c(O)c1)C(=O)O yielded a fold change of 0.74. COc1c(C)c2c(c(O)c1C/C=C(\C)CCC(=O)O)C(=O)OC2 gave a fold change of 0.85.
